GDH-TPI inh: GDH-TPI coupled enzyme inhibition counter-screen; GDH-TPI coupled enzyme counterscreen, NADH absorbance; inhibition, % at 4.8 µM; 360,000 compounds, 1.2% hits; in the data active means inhibition above about 30%;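 further: 0% = DMSO wells and 100% = wells lacking the enzyme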
FadD28 FP inh: inhibitors of Mycobacterium tuberculosis FadD28 bisubstrate binding | 360,000 compounds, 0.22% hits | inhibition, % at 12.5 µM | FadD28 bisubstrate probe binding, fluorescence polarization; in the data active means inhibition above about 8.5%, passing the limit was not always enough
FBA Mtb inh: inhibits M. tuberculosis FBA enzyme. P9WQA3. purified M. tuberculosis FBA, fluorescence read-out. inhibition, % at 1 µM. 360,000 compounds, 2.3% hits; in the data active means inhibition above about 27%;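 further: 0% = vehicle and 100% = reference inhibitor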
Target sequence (P9WQA3 whole entry, looked up): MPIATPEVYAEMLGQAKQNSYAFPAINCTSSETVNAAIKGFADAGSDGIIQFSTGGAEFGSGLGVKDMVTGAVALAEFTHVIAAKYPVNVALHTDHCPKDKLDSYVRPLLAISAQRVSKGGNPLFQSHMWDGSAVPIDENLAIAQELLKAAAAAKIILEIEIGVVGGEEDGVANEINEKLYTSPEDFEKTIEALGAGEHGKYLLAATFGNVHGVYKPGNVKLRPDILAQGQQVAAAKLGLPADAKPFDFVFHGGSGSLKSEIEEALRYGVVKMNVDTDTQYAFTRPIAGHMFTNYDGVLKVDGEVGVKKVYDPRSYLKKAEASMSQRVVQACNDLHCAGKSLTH
Mtb BioA inh: blocks M. tuberculosis BioA enzyme activity. purified M. tuberculosis BioA enzyme, plate reader. inhibition, % at 9.99 µM. 360,000 compounds, 0.096% hits. AID 602481; in the data active means inhibition above about 40%
3CLpro inhibitor: SARS-CoV 3CLpro protease inhibition; P0C6X7; recombinant SARS-CoV 3CLpro, quenched FRET peptide cleavage; inhibition, % at 6 µM; 290,000 compounds, 0.14% hits; AID 1706; in the data active means inhibition above about 12%
* hit, by the source's call; nt = no result given; + = active, no number. Most compounds without a hit are left out; they make up all but 3.1% or so of the library.

SMILES | GDH-TPI inh | FadD28 FP inh | FBA Mtb inh | Mtb BioA inh | 3CLpro inhibitor
CO[C@H]1CN(C)C(=O)c2cc(NS(=O)(=O)c3ccccc3C)ccc2OC[C@@H](C)N(C)C[C@H]1C | nt | nt | nt | 1.5 | nt
O=c1[nH]c(=S)n(-c2ccccc2)c(O)c1/C=N/N1CCCCC1c1cccnc1 (stereo not given) | 51.9* | -1.2 | 3.7 | -0.5 | -3.8
C[C@H](CO)N1C[C@H](C)[C@@H](CN(C)C(=O)NC2CCCCC2)OCCCC[C@H](C)Oc2ccc(NC(=O)c3ccccc3)cc2C1=O | nt | nt | nt | -0.6 | nt
O=S(=O)(N[C@H]1CC[C@H](CCn2cc(C3(O)CCCC3)nn2)O[C@@H]1CO)c1ccc(Cl)cc1 | nt | nt | nt | 0.3 | nt
CCN(CC)S(=O)(=O)c1ccc(/C(O)=C(\C#N)c2nc3ccccc3n2C)cc1 | 39.2* | 2.9 | 1.6 | nt | 0.1
Cc1noc(C)c1NC(=O)N[C@H]1CC[C@@H](CC(=O)NCCCN(C)C)O[C@H]1CO | nt | nt | nt | -3.1 | nt
CCCCC(=O)Nc1cccc(-c2cn3ccccc3n2)c1 | 3.7 | -2.4 | 33.1* | 1.6 | -3.2
CC(=O)N[C@@H]1CC[C@@H](CC(=O)NCC2CCCCC2)O[C@H]1CO | nt | nt | nt | 0.3 | nt
COc1ccc(CN(C)C[C@@H]2OCCCC[C@@H](C)Oc3ccc(NS(=O)(=O)c4cn(C)cn4)cc3C(=O)N([C@H](C)CO)C[C@@H]2C)cc1 | nt | nt | nt | -1.3 | nt
S=C(NCCN1CCOCC1)N/N=C/c1cccs1 | 34.7* | -2.9 | 3.0 | nt | -5.7
COc1cc(OC)c(OC)cc1/C=N/NC(=O)CCc1c(C)n[nH]c1C | 55.9* | -2.7 | 21.9 | 1.1 | -0.3
O=C(c1cnc2sccn2c1=O)N(Cc1ccccc1)c1ccccn1 | 33.0* | 1.5 | -0.3 | -0.6 | -0.3
Cc1ccc2nc(NC(=O)COC(=O)c3ccncc3)sc2c1 | -6.3 | -4.4 | -3.0 | nt | 0.4
COc1ccc(CCNC2CC(=O)N(CCc3ccccc3)C2=O)cc1 (stereo not given) | 1.9 | -2.3 | 3.2 | -0.2 | -1.1
Cc1ccc(S(=O)(=O)NN2C(=O)/C(=C/c3cccs3)SC2=S)cc1 | 31.2* | 4.5 | -3.7 | -4.6 | 0.7
N#C/C(=C\c1ccccn1)c1nc2ccccc2s1 | 1.9 | -3.4 | -1.1 | -3.4 | 2.2
CCC(=O)Nc1ccc(NC(=S)NC(=O)/C=C/c2ccco2)cc1 | 47.5* | -0.6 | -2.6 | 0.8 | 3.7
CCN(CC)c1ccc(/C=C2\C(=O)NC(=O)N(CC3CCCO3)C2=O)cc1 (stereo not given) | 32.7* | -0.4 | -0.6 | -0.8 | -0.1
C(=NN=C(NN=Cc1cccs1)NN=Cc1cccs1)c1cccs1 | 43.6* | 1.0 | 1.7 | -2.5 | nt
O=C1CC(c2ccccc2)CC2=C1C(c1ccccn1)Nc1ccccc1N2 (stereo not given) | 27.5 | -0.2 | -1.6 | 1.3 | 0.0
CO[C@H]1CN(C)C(=O)c2cc(NS(C)(=O)=O)ccc2OC[C@@H](C)N(CC2CCCCC2)C[C@H]1C | nt | nt | nt | 1.3 | nt
Cc1cccn2c(=O)c3cc(C(=O)NCc4ccco4)c(=N)n(C(C)C)c3nc12 | 3.9 | -1.6 | + | 3.3 | 0.3
COc1cccc(N2C(=O)NC(=O)/C(=C/c3ccc([N+](=O)[O-])s3)C2=O)c1 | 6.9 | 18.3* | -1.6 | 2.2 | 0.9
C1=C(c2ccccc2)Nc2nnnn2C1 | 0.0 | -0.7 | 86.7* | -1.7 | -1.5
CCOC(=O)C(=CNc1ccccc1C)C(=O)OCC | 21.6 | -0.6 | -0.5 | -0.4 | 2.9
SMILES | GDH-TPI inh | FadD28 FP inh | FBA Mtb inh | Mtb BioA inh | 3CLpro inhibitor
C[C@H](CO)N1C[C@H](C)[C@@H](CN(C)C(=O)Nc2ccc(C(F)(F)F)cc2)Oc2ccc(NC(=O)Nc3ccc(F)cc3)cc2CC1=O | nt | nt | nt | -4.1 | nt
Cn1nc(NC(=O)C(F)(F)F)c2ncc(-c3ccccc3)nc21 | 31.9* | -1.0 | 6.2 | -0.6 | nt
O=c1[nH]c(=S)n(-c2cccc(Cl)c2)c(O)c1/C=N/N1CCOCC1 | 34.7* | 0.2 | -4.0 | 1.9 | 3.3
Cc1ccc(C2CC(c3ccco3)n3ncnc3N2)cc1 (stereo not given) | -5.0 | -2.5 | 0.8 | 0.1 | 5.3
C[C@@H]1CCCCO[C@@H](CN(C)C)[C@@H](C)CN([C@H](C)CO)C(=O)c2cc(NS(C)(=O)=O)ccc2O1 | nt | nt | nt | 0.1 | nt
C[C@@H]1CN([C@H](C)CO)C(=O)Cc2cc(NC(=O)Nc3ccc(C(F)(F)F)cc3)ccc2O[C@@H]1CN(C)C(=O)Nc1ccc(F)cc1 | nt | nt | nt | -0.1 | nt
Cn1cc(/C=N/NC(=O)c2cccc([N+](=O)[O-])c2)c2ccccc21 | 36.7* | -0.3 | -1.1 | nt | -1.5
COc1cc(C(=O)Nc2ccc3c(c2)C(=O)N(CCC(=O)O)C3=O)cc(OC)c1OC | 7.9 | -6.6 | -2.2 | -1.4 | 0.2

Assay outcomes (PubChem)
